From PubChem BioAssay (NCATS)
Inconclusive results are not listed. Active and inactive are the calls of the source. Calls come from the whole dose curve; as a rule, active = well fitted curve in the direction sought with a large enough effect; inconclusive = small, poorly fitted or top-dose-only effect, or another doubt; inactive = no such curve, though single readings can be large; an effect the other way counts as inactive or inconclusive.

Assays:
[1] = Cellular Toxicity (caspase-3) SK-N-SH (AID 661);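 note: 0% = DMSO basal and 100% = 10 µM staurosporine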
Procedure, shortened: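 Human neuroblastoma SK-N-SH, 1500 cells/well, 5 hr pre-incubation, then compound 16 hr, 37 °C. Caspase-Glo 3/7 reagent, 1 hr RT, luminescence. Norm. to DMSO/10 uM staurosporine; Hill-fit AC50.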

[2] = Cellular Toxicity (caspase-3) H-4-II-E (AID 663); conditions: H-4-II-E rat hepatoma, scaled: DMSO 0%, 100 µM tamoxifen 100%; at 92.2 µM (top of the series);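 note: cells exposed to compound for 16 hr before readout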
Procedure, shortened: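 Luminescence from caspase-cleaved aminoluciferin substrate, read 20 min after reagent addition, reports caspase 3/7 activation in rat H-4-II-E cells after 16 hr compound exposure. Normalized to DMSO (basal) and 100 uM tamoxifen (100%); AC50 from Hill fits.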

[3] = Cellular Toxicity (caspase-3) Hek293 (AID 664); conditions: HEK293 caspase-3 activation, DMSO = 0%, 100 µM tamoxifen = 100%; at 92.2 µM (top of the series);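 note: cells exposed to compound for 16 h at 37 °C before readout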
Procedure, shortened: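 Cells plated, 5 hr at 37 °C; compounds added; 16 hr at 37 °C; Caspase-Glo 3/7 reagent, 20 min RT; luminescence read. Activation expressed relative to DMSO and 100 uM tamoxifen, AC50 by Hill model.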

[4] = Cellular Toxicity (caspase-3) N2a (AID 665);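 note: compound exposure lasted 16 h at 37 °C before readout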
Procedure, shortened: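 N2a cells, 1500/well, 5 h settle at 37 °C; cpd 16 h, 37 °C; Caspase-Glo 3/7, 1 h RT; luminescence. Norm: DMSO = 0, 10 uM staurosporine = 100%. AC50, Hill fit.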

[5] = Cellular Toxicity (caspase-3) NIH 3T3 (AID 666);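 note: 0% = DMSO basal and 100% = 100 µM tamoxifen stimulation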
Procedure, shortened: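 Luminescence from aminoluciferin released by caspase-3/7 cleavage of a peptide substrate served as read-out. Mouse fibroblast NIH 3T3 cells were exposed to compounds over a concentration range for 16 hours, and AC50 values came from standard Hill modelling.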

[6] = Cellular Toxicity (caspase-3) Renal Proximal Tubule (AID 667); conditions: Potency: caspase-3 activation;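 note: cells exposed to compound for 16 hours at 37 °C before detection; 0% = DMSO basal and 100% = 10 µM staurosporine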
Procedure, shortened: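 Freshly isolated primary rat kidney proximal tubule cells, 1000/well, treated 16 hr at 37 °C, then Caspase-Glo 3/7 luminescence after 1 hr. Normalized to DMSO and 10 uM staurosporine; AC50 from Hill fit.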

[7] = molecular target: Cytochrome P450 3A4 (Homo sapiens) (UniProt P08684); experiment: qHTS Assay for Inhibitors and Substrates of Cytochrome P450 3A4 (AID 884); note: % is set by controls: 0 for no effect and ±100 for the full control effect; nearly all actives have a fitted effect of over 50% in size
Procedure, shortened: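 20 nM human CYP3A4 with 25 uM Luciferin-PPXE (at KM) in 200 mM KPO4, preincubated 10 min with compound; NADPH regeneration started a 60 min RT reaction. Luciferin detected by luminescence, normalized to 57 uM ketoconazole as full inhibition.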

[8] = Cell Viability - LYMP2-001 (AID 921);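 note: 0% = DMSO only and full inhibition = tetraoctylammonium bromide control wells; nearly all actives have a fitted effect of over 70% in size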
Procedure, shortened: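 Human lymphoblastoid LYMP2-001 cells, 2500 per well, in complete medium, treated 24 h at 37 C. Viability from cellular ATP by CellTiter-Glo luminescence; AC50 from Hill-equation fits of qHTS concentration-response.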

[9] = MultiTox-Fluor Cytotoxicity Assay - LYMP1-001 - Dead Cells (AID 946)
Procedure, shortened: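 Cytotoxicity as increased dead-cell protease fluorescence (bis-AAF-R110, 485/520 nm), read 60 min after MultiTox-Fluor reagent. Human lymphoblastoid line exposed 16 h; Hill-fitted AC50, with DMSO as 0% and 15 uM tetraoctylammonium bromide as 100%.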

[10] = MultiTox-Fluor Cytotoxicity Assay - LYMP1-001 - Live Cells (AID 947);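 note: 0% = DMSO only and full inhibition = tetraoctylammonium bromide control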
[11] = Cell Viability - LYMP1-002 - Assay at 16 hr (AID 948);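 note: 0% = DMSO alone and full effect = 92 µM tetraoctylammonium bromide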
Procedure, shortened: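 LYMP1-002 human lymphoblastoid cells, 2500/well, were treated with compounds for 16 hr at 37 C in complete medium. Viability was read as intracellular ATP by CellTiter-Glo luminescence, and AC50 was derived from a Hill fit to concentration-response data.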

[12] = MultiTox-Fluor Cytotoxicity Assay - LYMP1-002 - Live Cells (AID 955); note: % is set by controls: 0 for no effect and ±100 for the full control effect
Procedure, shortened: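 Read-out is live-cell protease activity (cell-permeant GF-AFC substrate, fluorescence Ex/Em=405/510), where a decrease indicates acute toxicity. Human lymphoblastoid cells were treated 16 hours at 37 C in a concentration series, and AC50 values came from standard Hill modelling.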

[13] = MultiTox-Fluor Cytotoxicity Assay - LYMP1-002 - Dead Cells (AID 960); note: nearly all actives have a fitted effect of over 60% in size
Procedure, shortened: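 LYMP1-002 cells 2500/well; 5 hr 37 C pre-incubation; compound 16 hr 37 C; MultiTox-Fluor reagent 60 min RT; dead-cell fluor Ex/Em 485/520. Norm. to DMSO (0%) vs 15 uM tetraoctylammonium bromide (100%); Hill AC50.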

[14] = MultiTox-Fluor Cytotoxicity Assay - LYMP1-003 - Dead Cells (AID 961); note: nearly all actives have a fitted effect of over 70% in size
Procedure, shortened: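 Dead-cell protease release, detected as bis-AAF-R110 fluorescence at 485/520 nm, was measured in LYMP1-003 cells after 16 h compound treatment at 37 C. AC50 values came from Hill-modeled qHTS curves normalized to DMSO (0%) and 15 uM tetraoctylammonium bromide (100%).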

[15] = MultiTox-Fluor Cytotoxicity Assay - LYMP1-003 - Live Cells (AID 962);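 note: cells exposed to compound for 16 hours at 37 °C; 0% = DMSO only and full loss = 92 µM tetraoctylammonium bromide; cytotoxic hits lower the live-cell protease signal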
Procedure, shortened: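 qHTS, 1536-well; 2500 cells/well LYMP1-003; 5 hr 37 C settle; cpd 16 hr 37 C; MultiTox-Fluor reagent 60 min RT; live-cell protease fluor. 405/510; Hill-fit AC50; tetraoctylammonium bromide pos. ctrl.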

[16] = Cell Viability - LYMP1-003 - Assay at 24 hr (AID 963);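 note: plate controls were DMSO only for no effect and tetraoctylammonium bromide positive control for full effect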
Procedure, shortened: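 Cells seeded at 2500/well, 5 hr at 37 C; compounds added; 24 hr at 37 C; CellTiter-Glo added, 30 min room temperature; luminescence read. Decrease in ATP taken as cytotoxicity, AC50 from Hill modelling.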

[17] = Cell Viability - LYMP1-003 - Assay at 40 hr (AID 964); note: % is set by controls: 0 for no effect and ±100 for the full control effect; nearly all actives have a fitted effect of over 60% in size
Procedure, shortened: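 Cells were seeded at 2500 per well and incubated 5 hr at 37 C. Compounds were added across a concentration series and left 40 hr at 37 C. CellTiter-Glo was added for 30 min at room temperature before luminescence reading.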

[18] = Cell Viability - LYMP2-003 (AID 965);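 note: cells exposed to compounds for 24 h before reading; 0% = DMSO only and full effect = 92 µM tetraoctylammonium bromide; nearly all actives have a fitted effect of over 50% in size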
Procedure, shortened: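 Human lymphoblastoid LYMP2-003 cells, 2500/well, exposed to compounds for 24 h at 37 C in complete medium. Viability read as intracellular ATP by CellTiter-Glo luminescence; AC50 from Hill-equation fits of qHTS concentration-response data.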

[19] = molecular target: Cytochrome P450 3A4 (Homo sapiens) (UniProt P08684); experiment: qHTS Assay for Activators of Cytochrome P450 3A4 (AID 885); note: nearly all actives have a fitted effect of over 65% in size
Procedure, shortened: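 Signal was normalized against complete inhibition by 57 uM ketoconazole. The reaction used 20nM CYP3A4 with 25uM Luciferin-PPXE, 10-min compound preincubation and a 60-min NADPH-supported step at RT.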

Cytochrome P450 3A4 (Homo sapiens), sequence (P08684 whole entry, looked up): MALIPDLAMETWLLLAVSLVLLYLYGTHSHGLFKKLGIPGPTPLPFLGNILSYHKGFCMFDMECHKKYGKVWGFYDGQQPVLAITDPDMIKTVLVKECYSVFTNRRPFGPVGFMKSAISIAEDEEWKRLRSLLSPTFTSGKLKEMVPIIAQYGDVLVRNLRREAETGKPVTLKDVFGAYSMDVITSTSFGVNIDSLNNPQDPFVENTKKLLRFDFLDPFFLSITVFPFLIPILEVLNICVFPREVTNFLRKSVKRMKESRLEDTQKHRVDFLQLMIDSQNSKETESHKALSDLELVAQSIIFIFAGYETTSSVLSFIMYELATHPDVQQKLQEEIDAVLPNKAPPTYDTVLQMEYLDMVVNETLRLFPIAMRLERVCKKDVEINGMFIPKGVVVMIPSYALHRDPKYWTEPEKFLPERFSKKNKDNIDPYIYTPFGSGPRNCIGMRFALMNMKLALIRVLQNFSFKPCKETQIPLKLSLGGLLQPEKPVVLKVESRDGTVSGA

C1CCCC1
inactive: outcome [1] | caspase-3 activation [2] -0.556% | caspase-3 activation [3] 0.0682% | outcome [4] | outcome [5] | Potency [6] | Potency [7] | Potency [8] | outcome [9] | outcome [10] | outcome [11] | outcome [12] | outcome [13] | Potency [14] | Potency [15] | Potency [16] | Potency [17] | Potency [18]

O=[N+]([O-])c1ccccc1CCO
inactive: outcome [1] | caspase-3 activation [2] 1.12% | caspase-3 activation [3] -0.925% | outcome [4] | outcome [5] | Potency [6] | Potency [7] | Potency [8] | outcome [9] | outcome [10] | outcome [11] | outcome [12] | outcome [13] | Potency [14] | Potency [15] | Potency [16] | Potency [17] | Potency [18]

O=C(O)c1ccccc1C(=O)O
inactive: outcome [1] | caspase-3 activation [3] 3.14% | outcome [4] | outcome [5] | Potency [6] | Potency [7] | Potency [8] | outcome [9] | outcome [11] | outcome [12] | outcome [13] | Potency [14] | Potency [15] | Potency [16] | Potency [17] | Potency [18]

FC(F)(F)c1ccccc1Cl
inactive: outcome [1] | caspase-3 activation [2] 0.997% | outcome [5] | Potency [6] | Potency [7] | Potency [8] | outcome [9] | outcome [10] | outcome [11] | outcome [12] | Potency [14] | Potency [15] | Potency [16] | Potency [17] | Potency [18]

CC(=O)CC(C)C
inactive: outcome [1] | outcome [4] | outcome [5] | Potency [6] | Potency [7] | Potency [8] | outcome [9] | outcome [10] | outcome [11] | outcome [12] | outcome [13] | Potency [14] | Potency [15] | Potency [16] | Potency [17] | Potency [18]

O=C(O)c1cccc(Cl)c1Cl
inactive: outcome [1] | caspase-3 activation [3] -1.27% | outcome [4] | outcome [5] | Potency [6] | Potency [7] | Potency [8] | outcome [9] | outcome [11] | outcome [12] | outcome [13] | Potency [14] | Potency [15] | Potency [16] | Potency [17] | Potency [18]

COc1ccc(N=[N+]([O-])c2ccc(OC)cc2)cc1
inactive: outcome [1] | caspase-3 activation [2] -3.45% | outcome [4] | Potency [6] | Potency [7] | Potency [8] | outcome [9] | outcome [11] | outcome [12] | Potency [14] | Potency [15] | Potency [16] | Potency [17] | Potency [18]

Cc1ccc(Cl)cc1
inactive: outcome [1] | caspase-3 activation [2] 0.337% | caspase-3 activation [3] 0.748% | outcome [4] | outcome [5] | Potency [6] | Potency [7] | Potency [8] | outcome [9] | outcome [10] | outcome [11] | outcome [12] | outcome [13] | Potency [14] | Potency [15] | Potency [16] | Potency [17] | Potency [18]

Cc1ccc2nc(-c3ccc(N)cc3)sc2c1S(=O)(=O)O
inactive: outcome [1] | caspase-3 activation [2] -4.87% | caspase-3 activation [3] -8.94% | outcome [4] | Potency [6] | outcome [19] | Potency [8] | outcome [9] | outcome [10] | outcome [11] | outcome [12] | outcome [13] | Potency [14] | Potency [15] | Potency [16] | Potency [17] | Potency [18]

CC(=O)c1nccs1
inactive: outcome [1] | caspase-3 activation [2] 1.15% | caspase-3 activation [3] 4.27% | outcome [4] | outcome [5] | Potency [6] | Potency [7] | Potency [8] | outcome [9] | outcome [10] | outcome [11] | outcome [12] | outcome [13] | Potency [14] | Potency [15] | Potency [16] | Potency [17] | Potency [18]

C=C(C)C(=O)OC
inactive: outcome [1] | caspase-3 activation [3] 1.97% | outcome [4] | outcome [5] | Potency [6] | Potency [7] | Potency [8] | outcome [9] | outcome [10] | outcome [11] | outcome [12] | outcome [13] | Potency [14] | Potency [15] | Potency [16] | Potency [17] | Potency [18]

CC(C)(C)OC=O
inactive: outcome [1] | caspase-3 activation [2] 0.183% | caspase-3 activation [3] -1.63% | outcome [4] | outcome [5] | Potency [6] | Potency [7] | outcome [9] | outcome [10] | outcome [11] | outcome [12] | outcome [13] | Potency [14] | Potency [15] | Potency [16] | Potency [17] | Potency [18]

CCCCCCC=O
inactive: outcome [1] | caspase-3 activation [2] 1.06% | caspase-3 activation [3] -2.62% | outcome [4] | outcome [5] | Potency [6] | Potency [7] | Potency [8] | outcome [9] | outcome [10] | outcome [11] | outcome [12] | Potency [14] | Potency [15] | Potency [16] | Potency [17]

Cc1ccc2oc(=O)ccc2c1
inactive: outcome [1] | caspase-3 activation [2] 1.34% | caspase-3 activation [3] -2.33% | outcome [4] | outcome [5] | Potency [6] | Potency [7] | Potency [8] | outcome [9] | outcome [10] | outcome [11] | outcome [12] | Potency [14] | Potency [15] | Potency [16] | Potency [17] | Potency [18]

C=CC(=O)NC(C)C
inactive: outcome [1] | caspase-3 activation [2] 0.575% | caspase-3 activation [3] 2.01% | outcome [4] | outcome [5] | Potency [6] | Potency [7] | Potency [8] | outcome [9] | outcome [10] | outcome [11] | outcome [12] | outcome [13] | Potency [14] | Potency [15] | Potency [16] | Potency [17] | Potency [18]

Cc1ccccc1Br
inactive: outcome [1] | caspase-3 activation [2] 0.309% | caspase-3 activation [3] -0.786% | outcome [5] | Potency [6] | Potency [7] | Potency [8] | outcome [9] | outcome [10] | outcome [11] | outcome [12] | Potency [15] | Potency [16] | Potency [17] | Potency [18]

CC(C)Nc1ccccc1
inactive: outcome [1] | caspase-3 activation [2] 0.457% | caspase-3 activation [3] 2.55% | outcome [4] | outcome [5] | Potency [6] | Potency [7] | Potency [8] | outcome [9] | outcome [10] | outcome [11] | outcome [12] | outcome [13] | Potency [15] | Potency [16] | Potency [17] | Potency [18]
